The results in this text go back to PubChem BioAssay (NCI).

Holding throughout (experiment): NCI-60 one-dose screen, 48 h (100 = growth as untreated, 0 = no growth, -100 = all killed)
Holding throughout (conditions): 10 µM unless noted

The test system of experiment [1] is NCI-H23 lung.
Experiment [2] concerns NCI-H226 lung.
In experiment [3] the test system is NCI-H322M lung.
The subject of experiment [4] is HOP-62 NSCLC.
The test system of experiment [5] is NCI-H460 lung.
In experiment [6] the test system is HOP-92 NSCLC.
The subject of experiment [7] is NCI-H522 lung.
In experiment [8] the test system is A549/ATCC NSCLC.
Experiment [9] concerns 786-0 renal.
The subject of experiment [10] is COLO 205 colon.
For experiment [11], the system named is DU-145 prostate.
In experiment [12] the test system is K-562 leukemia.
Experiment [13] relates to MALME-3M melanoma.
Experiment [14] concerns MDA-MB-231 breast.
Experiment [15] concerns RXF 393 renal.
Experiment [16] has as its system SF-268 CNS.
Experiment [17] deals with SF-295 CNS.
Experiment [18] concerns SF-539 CNS.
The test system of experiment [19] is UACC-257 melanoma.
Experiment [20] deals with M14 melanoma.

Compounds without any hit were thinned out: in the full panel of roughly 83,000, 20% have a hit.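 Single-dose data. Exposure time 48 hours. Values below 10 considered active.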 A number with no mark means an inactive call. Activity calls are given as the source filed them.

As to `CC(C)(C)n1cc(-c2ccnc(NCCCNS(=O)(=O)c3ccc(C(F)(F)F)cc3)c2)c(-c2cccc(O)c2)n1`, the growth was 37.8% in experiment [1]; 42% in experiment [2]; 35.1% in [3]; 54.8% in [4]; -48.5% (active) in experiment [5]; 22.7% in experiment [6]. Besides, the growth was -13.3% (active) in [7]; 21.5% in experiment [8]; -17.3% (active) in experiment [9]; -59.1% (active) in [10]; 46.3% in [11]; 3% (active) in experiment [12]. Moreover, the growth in experiment [13] was -18% (active); in experiment [14] it was 1.39% (active); in experiment [15], -3.46% (active); in [16], 36.3%; in experiment [17], 1.72% (active); in [18], 19.8%. Besides, the results for the growth in experiment [19] and in [20] were 17.2% and 1.32% (active), respectively.

Turning to `C=C1CCC2C3(C)COC(c4ccc(N(C)C)cc4)OC3CCC2(C)C1C/C=C1/C(=O)OCC1O` (stereo not given), the growth was 66.4% in experiment [1]; 109% in [2]; 83.1% in experiment [3]; 108% in experiment [4]; 74.2% in experiment [5]; 68.9% in experiment [6]. In addition, the growth in [7] is 74.2%; in experiment [8], 52%; in experiment [9] it was 96%; in experiment [10] it was 19.5%; in [11], 7.35% (active); in experiment [12] it was 44%. Moreover, the growth in experiment [13] was 105%; in experiment [14], 85.4%; in experiment [15], 1.3% (active); in experiment [16] it was 74.9%; in experiment [17], 95.6%; in [18], 99.2%. Besides, the growth in [19] was 49.5%; in [20], 71.7%.

On to `CC(C)(C)n1cc(-c2ccnc(NCCCNS(=O)(=O)c3ccc(Cl)cc3)c2)c(-c2cccc(O)c2)n1`, for which the growth was 14% in experiment [1]; 14% in [2]; 10.6% in experiment [3]; 9.75% (active) in [4]; -66.7% (active) in experiment [5]; -2.33% (active) in experiment [6]. In addition, the growth in experiment [7] was -55.7% (active); in experiment [8], 9.33% (active); in [9], -35.2% (active); in experiment [10] it was -86.8% (active); in experiment [11] it was 13.1%; in [12] it was -23.3% (active). Moreover, the growth in [13] was -44.5% (active); in experiment [14] it was -24.4% (active); in experiment [15] it was -12% (active); in experiment [16], 20.7%; in experiment [17], -45% (active); in experiment [18], -26.1% (active). The growth in experiment [19] was -39.3% (active); in [20] it was -23.2% (active).

For `COc1ccc(-c2nc(-c3nc4cc(C)c(C)cc4[nH]3)cc3c2[nH]c2ccccc23)cc1`, the growth is 60.1% in experiment [1]; 95.8% in experiment [2]; 84% in experiment [3]; 58.4% in [4]; 42.2% in [5]; 52.3% in [6]. Besides, the growth in experiment [7] is 72.5%; in experiment [8], 43.2%; in experiment [9], 6.87% (active); in [10], 41.9%; in [11], 84.7%; in [12], 11.4%. In addition, the growth is 73.1% in experiment [13]; -49.5% (active) in [14]; -63.8% (active) in [15]; 80.5% in experiment [16]; 25.4% in experiment [17]; 5.88% (active) in [18]. For the same compound, the growth is 89.1% in [19] and 70.2% in experiment [20].

As for `N=C(N)c1ccc(-c2ccc(-c3ccc(-c4cccs4)s3)s2)cc1`, the growth in experiment [1] was 98.8%; in experiment [2], 93.4%; in experiment [3], 43%; in experiment [4] it was 93.8%; in experiment [5], 21.7%; in [6], 54.6%. Further, the growth in experiment [7] is 100%; in experiment [8] it was 14%; in [9] it was 89.9%; in experiment [10], 102%; in experiment [11] it was 90.4%; in experiment [12] it was 58%. Further, the growth in experiment [13] is 85%; in experiment [14], 81.1%; in experiment [15], 80.7%; in experiment [16] it was 93.5%; in experiment [17], 101%; in experiment [18], 88.5%. Besides, the growth was 99.3% in experiment [19] and 100% in experiment [20].

For the compound `COc1ccc(/C=N\NC(=O)CN2CCN(c3cc4c(cc3F)c(=O)c(C(=O)N/N=C/c3ccc(OC)c(OC)c3)cn4C3CC3)CC2)cc1OC`, the growth in experiment [1] was -32% (active); in experiment [2], 52.1%; in experiment [3] it was 11.1%; in experiment [4] it was 9.47% (active); in experiment [5], 3.65% (active); in experiment [6] it was -2.77% (active). Besides, the growth was 7.49% (active) in experiment [7]; 48.6% in experiment [8]; 45.4% in experiment [9]; 7.74% (active) in experiment [10]; 4.82% (active) in experiment [11]; 13.3% in [12]. Besides, the growth in experiment [13] was -71.9% (active); in [14], -22.9% (active); in [15], 61.1%; in experiment [16], -10.9% (active); in experiment [17], 66.2%; in experiment [18] it was -21.8% (active). Moreover, the growth was 11.4% in experiment [19] and 20.3% in experiment [20].

Consider `CC(C)NCCCNC1=C(Cl)C(=O)c2ccccc2C1=O`, for which the growth in experiment [1] is 16.3%; in experiment [2] it was 93.1%; in experiment [3], 105%; in [4], 98.3%; in experiment [5], 87.2%; in experiment [6] it was 110%. Besides, the growth in experiment [7] is 91.9%; in experiment [8], 81.7%; in [9] it was 113%; in experiment [10] it was 95.4%; in [11], 47.8%; in experiment [12], -41.9% (active). Moreover, the growth in experiment [13] is -78% (active); in experiment [14], 76.3%; in [15] it was 119%; in [16], 91.5%; in experiment [17] it was 57.4%; in experiment [18], 119%. In addition, the growth is 3.04% (active) in experiment [19] and 74.3% in [20].
